PubChem BioAssay
Active and inactive are the calls of the source.

Columns and labels:
[1] = anti-His antibody binders, primary screen, artefact control for SMM control protein annotation, biochemical, small-molecule microarray, 635 nm fluorescence (AID 1128); settings: anti-His Alexa647 antibody binding, higher = more signal;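 note: score merges feature fluorescence with signal-to-noise for each printed compound spot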
[2] = tested on: Human papillomavirus type 1a E7 protein (residues 1-88); assay: HPV1a E7 small-molecule binders, primary screen, biochemical, small-molecule microarray, residues 1-88, 635 nm (AID 1129); settings: small-molecule microarray binding, fluorescence 635 nm; higher = more signal
[3] = target: Focal adhesion kinase 1 (Homo sapiens) (UniProt Q05397); assay: small-molecule microarray binders of FAK, primary screen, biochemical, 635/667 nm fluorescence, BSA, DTT (AID 1130); settings: PTK2 binding, 635 nm fluorescence, higher = more signal;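 note: composite of spot emission at 667 nm and signal to noise over triplicate slides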
[4] = tested on: Fibrinogen (Alexa647-labelled); assay: fibrinogen binders on compound microarrays, profiling panel, artefact control for SMM control-protein annotation, biochemical, small-molecule microarray, 635/667 nm fluorescence (AID 1131); settings: fibrinogen-A647 binding fluorescence, higher = more signal;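 note: z-score merges 667 nm fluorescence with per-spot signal-to-noise over triplicate slides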
[5] = target: Follistatin (Homo sapiens) (UniProt P19883); assay: follistatin binders on small-molecule microarrays, primary screen, biochemical, small-molecule microarray, 635/667 nm fluorescence (AID 1132); settings: FST binding, 635 nm fluorescence, higher = more signal
[6] = target: Fibroblast growth factor 2 (Homo sapiens) (UniProt P09038); assay: FGF2 binders on small-molecule microarrays, primary screen, biochemical, small-molecule microarray, 635/667 nm fluorescence (AID 1133); settings: small-molecule microarray binding, FGF2, fluorescence 635/667; higher = more signal
[7] = mitochondrial membrane potential change in A549 cells, profiling panel, cell-based, JC-1 fluorescence, basal, 24 h, 100 nL (AID 1138); settings: higher = more signal;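 note: A549 lung adenocarcinoma cells under basal conditions with no added stimulus; test concentration not given here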
Lefty1 = Lefty1 binders on small-molecule microarrays, primary screen, biochemical, small-molecule microarray, 635/667 nm fluorescence (AID 1139); settings: small-molecule microarray binding, fluorescence 635/667; higher = more signal
[8] = tested on: wheat germ agglutinin (Triticum aestivum), Alexa647-labelled; assay: wheat germ agglutinin binders on compound microarrays, profiling panel, artefact control for SMM control-protein annotation, biochemical, small-molecule microarray, 635/667 nm fluorescence (AID 1140); settings: WGA-A647 binding, 635 nm fluorescence, higher = more signal;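 note: score merges 667 nm feature emission with signal to noise over triplicate slides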
[9] = target: Luciferin 4-monooxygenase (Photinus pyralis) (UniProt P08659); assay: firefly luciferase enzyme inhibitors, primary screen, biochemical, luminescence, purified enzyme, 2006 set (AID 1141); settings: SteadyGlo luminescence, 30 min, higher = more signal, called active from +8 up or from −8 down;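 note: cell-free assay with purified firefly luciferase at 100 ng per well in PBS; test concentration not given here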
Chain of Luciferin 4-monooxygenase (Photinus pyralis) (P08659 whole entry, looked up): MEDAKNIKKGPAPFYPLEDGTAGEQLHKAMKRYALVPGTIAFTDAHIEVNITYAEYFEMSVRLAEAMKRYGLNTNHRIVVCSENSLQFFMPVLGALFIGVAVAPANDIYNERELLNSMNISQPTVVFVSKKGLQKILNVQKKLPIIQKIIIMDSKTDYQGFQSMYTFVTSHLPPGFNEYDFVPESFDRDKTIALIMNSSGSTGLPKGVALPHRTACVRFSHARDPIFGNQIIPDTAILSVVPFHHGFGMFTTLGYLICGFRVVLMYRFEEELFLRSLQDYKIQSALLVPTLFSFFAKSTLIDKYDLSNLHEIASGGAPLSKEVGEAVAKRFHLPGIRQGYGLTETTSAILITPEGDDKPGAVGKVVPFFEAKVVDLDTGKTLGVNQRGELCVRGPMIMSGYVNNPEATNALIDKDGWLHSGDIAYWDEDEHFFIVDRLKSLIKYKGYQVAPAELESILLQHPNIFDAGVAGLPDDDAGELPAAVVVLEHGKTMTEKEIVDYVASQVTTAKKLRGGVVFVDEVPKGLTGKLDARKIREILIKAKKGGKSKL

Chain of Fibroblast growth factor 2 (Homo sapiens) (P09038 whole entry, looked up): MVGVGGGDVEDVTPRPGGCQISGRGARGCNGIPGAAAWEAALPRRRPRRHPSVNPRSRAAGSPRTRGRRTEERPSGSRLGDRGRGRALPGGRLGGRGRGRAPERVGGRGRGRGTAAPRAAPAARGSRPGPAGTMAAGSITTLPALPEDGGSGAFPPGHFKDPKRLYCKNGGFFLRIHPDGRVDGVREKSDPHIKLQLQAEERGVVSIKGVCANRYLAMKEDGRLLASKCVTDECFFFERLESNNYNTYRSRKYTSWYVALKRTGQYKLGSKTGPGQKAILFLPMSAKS
Chain of Focal adhesion kinase 1 (Homo sapiens) (Q05397 whole entry, looked up): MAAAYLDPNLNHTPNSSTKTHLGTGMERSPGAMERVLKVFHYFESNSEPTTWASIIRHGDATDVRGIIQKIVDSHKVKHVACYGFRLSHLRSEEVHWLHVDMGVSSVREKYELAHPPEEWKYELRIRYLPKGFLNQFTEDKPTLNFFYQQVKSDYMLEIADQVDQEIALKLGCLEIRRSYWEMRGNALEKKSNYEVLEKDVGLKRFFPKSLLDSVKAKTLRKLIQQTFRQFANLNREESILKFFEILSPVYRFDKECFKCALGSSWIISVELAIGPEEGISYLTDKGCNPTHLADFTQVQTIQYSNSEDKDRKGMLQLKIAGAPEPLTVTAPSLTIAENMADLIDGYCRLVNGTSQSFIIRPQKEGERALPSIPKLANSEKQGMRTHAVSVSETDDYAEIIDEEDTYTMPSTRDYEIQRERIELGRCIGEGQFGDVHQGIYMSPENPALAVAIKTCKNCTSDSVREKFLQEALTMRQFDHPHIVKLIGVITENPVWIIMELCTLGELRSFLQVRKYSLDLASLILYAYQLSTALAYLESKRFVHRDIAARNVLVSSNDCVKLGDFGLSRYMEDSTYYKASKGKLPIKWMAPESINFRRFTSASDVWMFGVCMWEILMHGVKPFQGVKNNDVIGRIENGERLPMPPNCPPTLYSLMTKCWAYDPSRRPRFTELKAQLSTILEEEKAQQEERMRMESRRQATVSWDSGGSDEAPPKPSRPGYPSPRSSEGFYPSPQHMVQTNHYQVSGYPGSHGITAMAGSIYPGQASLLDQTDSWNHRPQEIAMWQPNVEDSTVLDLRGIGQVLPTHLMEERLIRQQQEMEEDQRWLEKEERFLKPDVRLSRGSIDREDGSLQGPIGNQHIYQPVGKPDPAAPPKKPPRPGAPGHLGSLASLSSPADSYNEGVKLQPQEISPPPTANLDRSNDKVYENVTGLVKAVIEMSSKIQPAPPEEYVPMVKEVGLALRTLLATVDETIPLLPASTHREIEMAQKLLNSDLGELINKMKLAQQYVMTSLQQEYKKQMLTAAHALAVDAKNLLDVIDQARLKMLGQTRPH
Chain of Follistatin (Homo sapiens) (P19883 whole entry, looked up): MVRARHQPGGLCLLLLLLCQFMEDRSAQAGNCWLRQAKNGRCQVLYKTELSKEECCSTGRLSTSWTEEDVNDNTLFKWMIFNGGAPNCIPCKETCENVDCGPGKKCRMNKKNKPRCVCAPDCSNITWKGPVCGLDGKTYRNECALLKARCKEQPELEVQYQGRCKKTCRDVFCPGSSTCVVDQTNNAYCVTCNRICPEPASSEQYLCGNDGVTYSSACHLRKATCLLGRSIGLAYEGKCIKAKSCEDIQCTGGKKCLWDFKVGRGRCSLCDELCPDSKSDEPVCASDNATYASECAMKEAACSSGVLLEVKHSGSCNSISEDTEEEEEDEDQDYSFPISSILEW

SMILES	composite z-score [1]	composite z-score [2]	composite z-score [3]	composite z-score [4]	composite z-score [5]	composite z-score [6]	z-score [7]	composite z-score (Lefty1)	composite z-score [8]	z-score [9]
CCCNC(=O)[C@@]1(C)c2ccccc2C(=O)N(Cc2cc(F)cc(C(F)(F)F)c2)[C@H]1c1ccc(CO)cc1	0.858	-0.331	-0.527	-1.73	-0.839	-0.812	-0.394	-0.662	0.932	0.942 (inactive)
CCN(CC)c1ccc(N2CC=CC34O[C@@H]5C=CCCOC(=O)C5[C@H]3C(=O)N(CCCO)[C@@H]4C2=O)cc1 (stereo not given in full)	-1.26	-1.14	0.585	-1.33	-0.0464	-0.175	0.185	0.108	-1.19	-0.546 (inactive)
[N-]=[N+]=NCc1ccccc1C[C@]1(C(=O)NCCN2CCOCC2)N=C(c2ccc(OCCCO)cc2)O[C@H]1c1ccccc1CN=[N+]=[N-]	1.09	1.21	1.43	0.99	1.11	0.783	0.963	0.886	0.495	0.203 (inactive)
C=CC[C@@]1(C(N)=O)N=C(c2ccc(OCCCO)cc2)O[C@@H]1c1ccccc1N=[N+]=[N-]	1.91	1.24	0.231	0.183	1.34	1.14	0.755	1.04	1.13	-5.82 (inactive)
O=C1c2ccccc2[C@](Cc2ccccc2I)(C(=O)O)[C@H](c2ccc(CO)cc2)N1Cc1ccccc1C(F)(F)F	1.3	1.09	0.425	0.9	0.72	-0.238	-0.635	-0.374	1.12	0.63 (inactive)
C=CCC(OC(C)=O)[C@@H]1[C@@H](N(Cc2cc3ccccc3o2)C(=O)c2cccc3ccccc23)c2cc(OCCCO)ccc2N1C(=O)Cc1ccc(OC)cc1 (stereo not given in full)	0.305	-0.328	-0.109	0.412	1.02	0.78	-0.529	0.339	0.637	0.48 (inactive)
CN1C(=O)C2C(C1=O)C1C=C(c3ccc(CO)cc3)C2C(C2CC2)N1Cc1cc2c(cc1Br)OCO2 (stereo not given)	2.81	1.23	1.47	0.976	1.23	0.784	1.34	0.175	1.18	-1.9 (inactive)
CN1C(=O)C2C=CC(C(O)C3=C[C@H]4C[C@@H](C3)C4(C)C)N(Nc3ccc([N+](=O)[O-])cc3[N+](=O)[O-])C2C1=O (stereo not given in full)	1.45	1.16	0.588	0.978	1.07	0.0958	0.731	0.181	1.02	-0.88 (inactive)
CC(=O)N1Cc2ccccc2C[C@@]2(N=C(c3ccc(OCCCO)cc3)O[C@H]2c2ccccc2)C1=O	2.65	1.17	0.52	0.657	1.41	1.66	0.592	0.63	1.1	-2.32 (inactive)
CC(C)NC(=O)[C@@]1(c2ccc([N+](=O)[O-])cc2)CC(=O)N(C(C)C)[C@@H]1c1ccc(CO)cc1	0.0052	-0.0933	-1.05	-0.961	-0.849	-1.23	1.3	-0.554	0.516	-0.979 (inactive)
CCCC[C@@H]1C[C@H]1[C@@H](NC(=O)c1ccccc1)c1ccccc1	1.47	-0.23	0.202	0.244	0.671	0.085	-1.03	-0.235	0.136	1.19 (inactive)
COCCOC(=O)N1C(=O)[C@@]2(c3cc(C#CCCO)ccc31)[C@H](c1ccc(O)cc1)N1[C@H](c3ccccc3)[C@H](c3ccccc3)OC(=O)[C@H]1[C@@H]2C(=O)N1CCCCCCC1	2.4	1	0.855	0.771	1.43	1.6	-0.183	1.21	1.06	-0.179 (inactive)
C=CC[C@@]1(C(=O)NCc2ccccc2)N=C(c2ccc(OCCCO)cc2)O[C@@H]1c1ccccc1CN=[N+]=[N-]	1.8	1.22	1.06	0.995	1.29	-0.204	0.903	-0.0518	0.888	-0.876 (inactive)
Cc1ccc(N2C(=O)c3ccccc3[C@@H](C(=O)NCC(C)C)[C@@H]2c2ccc(CO)cc2)nc1	0.0133	-0.871	-0.451	-0.877	-0.186	-0.246	0.738	-0.609	-0.674	-0.663 (inactive)
C=C(C(=O)CC[C@@H](OC(=O)c1cccnc1)c1ccc(CO)o1)C(C)C	-0.403	0.799	0.113	0.82	1.26	1.1	0.288	1.56	0.187	-1.96 (inactive)
Cc1ccc(C(C)CC(O)C2C=CC3C(=O)NC(=O)C3N2Nc2ccccn2)o1 (stereo not given)	1.17	-0.722	-0.121	-0.633	0.709	0.243	0.839	0.643	-0.0217	-2.19 (inactive)
C#C[C@H](O[Si](C#CCCCCCC)(C(C)C)C(C)C)c1ccccc1	0.272	0.203	-0.308	-0.152	0.481	-0.471	-0.562	0.605	-0.174	1.25 (inactive)
O=C1C2C=CC(C(O)c3ccc(B(O)O)cc3)N(Nc3ccc([N+](=O)[O-])cc3)C2C(=O)N1c1ccccc1 (stereo not given)	0.359	1.21	-0.164	0.843	1.13	0.284	0.0898	0.284	1.11	0.491 (inactive)
O=C(NCC(F)(F)F)[C@@H]1c2ccccc2C(=O)N(Cc2ccccc2)[C@H]1c1ccc(CO)cc1	1.52	-1.3	-0.813	-1.17	-1.25	-1.34	0.764	-1.57	-0.595	-0.363 (inactive)
O=C1O[C@@H](c2ccccc2)[C@@H](c2ccccc2)N2[C@@H](c3ccccc3OCCO)[C@]3(C(=O)Nc4ccc(C#CC5(O)CCCCCC5)cc43)[C@@H](C(=O)NC[C@H](O)c3ccccc3)[C@H]12	1.82	1.2	1.03	-0.51	1.17	0.106	-1.15	1.54	1.21	-0.215 (inactive)
C[C@]1(C(=O)NCC(F)(F)F)c2ccccc2C(=O)N(Cc2cc(F)cc(C(F)(F)F)c2)[C@H]1c1ccc(CO)cc1	-0.99	0.105	-0.0984	0.0953	1.24	0.261	-1.8	-0.273	-0.0396	0.408 (inactive)
